# Source: PubChem BioAssay (Tox21)
# Inconclusive results are not listed. Entries that show only a call come without a potency. Active and inactive are the calls of the source. Unless noted, calls come from the whole dose curve; as a rule, active = well fitted curve in the direction sought with a large enough effect in the repeat runs; inconclusive = weak or mixed curves; inactive = no such curve, though single readings can be large; an effect the other way counts as inactive or inconclusive.
# What was measured:
# [1] = biological target: Aryl hydrocarbon receptor (Homo sapiens) (UniProt P35869); assay: qHTS assay to identify small molecule that activate the aryl hydrocarbon receptor (AhR) signaling pathway (AID 743085); note: nearly all actives have a fitted effect of over 15% in size; note: potency is the fitted concentration of half-maximal effect;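 for activation: HG2L7.5c1 human HepG2 liver cells with stably integrated DRE-driven firefly reporter; series mostly up to about 70 µM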
# Chain of Aryl hydrocarbon receptor (Homo sapiens) (P35869 whole entry, looked up): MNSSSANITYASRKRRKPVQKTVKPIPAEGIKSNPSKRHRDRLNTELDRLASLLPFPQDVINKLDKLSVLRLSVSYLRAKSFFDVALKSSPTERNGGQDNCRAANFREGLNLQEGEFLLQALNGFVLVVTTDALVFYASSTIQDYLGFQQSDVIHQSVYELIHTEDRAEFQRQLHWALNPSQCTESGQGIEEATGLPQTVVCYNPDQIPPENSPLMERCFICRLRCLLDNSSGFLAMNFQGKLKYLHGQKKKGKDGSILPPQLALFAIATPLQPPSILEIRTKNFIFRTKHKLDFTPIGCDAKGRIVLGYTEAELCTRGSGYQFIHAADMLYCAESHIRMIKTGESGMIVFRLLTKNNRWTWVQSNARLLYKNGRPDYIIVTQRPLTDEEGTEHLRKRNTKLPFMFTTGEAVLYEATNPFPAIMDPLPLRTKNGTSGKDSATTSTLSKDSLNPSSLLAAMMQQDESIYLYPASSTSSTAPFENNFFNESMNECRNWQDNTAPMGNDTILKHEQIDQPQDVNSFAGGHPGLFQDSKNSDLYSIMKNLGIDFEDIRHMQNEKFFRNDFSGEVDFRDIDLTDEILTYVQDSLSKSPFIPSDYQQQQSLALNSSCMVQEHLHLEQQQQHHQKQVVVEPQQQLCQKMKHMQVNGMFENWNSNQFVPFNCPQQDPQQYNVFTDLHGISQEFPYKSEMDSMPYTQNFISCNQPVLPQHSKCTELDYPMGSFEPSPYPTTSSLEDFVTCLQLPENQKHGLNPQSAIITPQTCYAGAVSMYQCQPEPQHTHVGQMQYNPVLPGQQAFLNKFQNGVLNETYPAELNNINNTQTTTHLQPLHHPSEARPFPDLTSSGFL
# Summary of the method: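 Measured in HG2L7.5c1 cells: CellTiter-Fluor signal (30 min incubation, 37C) for viability, then luciferase luminescence (30 min, room temperature). Compound contact time was 24 h at 37C, following a 5 h pre-incubation.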
# [2] = qHTS assay to identify small molecule that activate the aryl hydrocarbon receptor (AhR) signaling pathway - cell viability counter screen (AID 743086); note: nearly all actives have a fitted effect of over 45% in size; note: potency is the fitted concentration of half-maximal effect
# Summary of the method: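 Cytotoxicity counter screen: CellTiter-Fluor signal (30 min, 37 C) in 4000 HepG2 cells/well carrying the DRE-luciferase reporter, following 24 h compound exposure at 37 C.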
# [3] = biological target: Peroxisome proliferator-activated receptor gamma (Homo sapiens) (UniProt P37231); assay: qHTS assay to identify small molecule agonists of the peroxisome proliferator-activated receptor gamma (PPARg) signaling pathway (AID 743094; active = well fitted activation curve with a large enough effect in the signal ratio in the repeat runs, not every such curve was filed as active; the % refers to the signal ratio)
# Chain of Peroxisome proliferator-activated receptor gamma (Homo sapiens) (P37231 whole entry, looked up): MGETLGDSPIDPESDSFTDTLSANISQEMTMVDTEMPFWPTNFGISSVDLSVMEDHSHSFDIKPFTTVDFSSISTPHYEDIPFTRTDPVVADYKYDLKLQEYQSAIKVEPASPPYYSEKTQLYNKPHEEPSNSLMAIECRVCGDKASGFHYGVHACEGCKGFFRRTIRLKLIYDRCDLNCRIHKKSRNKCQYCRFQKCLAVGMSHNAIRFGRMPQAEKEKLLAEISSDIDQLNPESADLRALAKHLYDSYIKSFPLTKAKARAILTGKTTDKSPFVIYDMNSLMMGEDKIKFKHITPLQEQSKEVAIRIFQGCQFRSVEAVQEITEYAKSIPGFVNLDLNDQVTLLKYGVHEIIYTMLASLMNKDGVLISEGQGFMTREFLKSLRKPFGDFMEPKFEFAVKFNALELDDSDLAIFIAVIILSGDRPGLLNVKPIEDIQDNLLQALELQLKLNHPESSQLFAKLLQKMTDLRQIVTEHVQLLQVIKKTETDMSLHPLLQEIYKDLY
# Summary of the method: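 Reporter activation was scored by fluorescence of cleaved LiveBLAzer B/G substrate (1 h, room temperature) in PPARg-bla HEK293H cells previously treated 17 h at 37C with DMSO-dissolved compounds.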
# [4] = qHTS assay to identify small molecule antagonists of the peroxisome proliferator-activated receptor gamma (PPARg) signaling pathway - cell viability counter screen (AID 743194); note: nearly all actives have a fitted effect of over 55% in size
# Summary of the method: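 Viability was measured as CellTiter-Glo luminescence in GeneBLAzer PPARg UAS-bla HEK293H cells. These cells had been exposed 17 h at 37 C to compounds together with rosiglitazone at 50 nM final, with the beta-lactamase readout taken in the same wells.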
# [5] = qHTS assay for small molecule agonists of the antioxidant response element (ARE) signaling pathway (AID 743202; active = well fitted activation curve with a large enough effect in the signal ratio in the repeat runs, not every such curve was filed as active; the % refers to the signal ratio; note: potency is the fitted concentration of half-maximal effect)
# Summary of the method: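 After 16 hours of compound treatment at 37 C, HepG2 cells with a stably integrated ARE-driven beta-lactamase reporter were loaded 2 hours at room temperature with LiveBLAzer B/G FRET substrate and fluorescence intensity measured.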
# [6] = qHTS assay for small molecule agonists of the antioxidant response element (ARE) signaling pathway - cell viability counter screen (AID 743203; calls by dose curve; note: nearly all actives have a fitted effect of over 55% in size)
# Summary of the method: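 Viability counter screen: stably transfected ARE-bla HepG2 line, 16 hrs compound exposure at 37C/5% CO2, ATP-based CellTiter-Glo luminescence measured in the reporter wells.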
# [7] = qHTS assay for small molecule activators of the heat shock response signaling pathway - cell viability counter screen (AID 743209); note: nearly all actives have a fitted effect of over 50% in size
# Summary of the method: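 Viability of HSE-bla HeLa cells is measured with CellTiter-Glo in the wells already used for the reporter read. Compound exposure lasts 5 h at 37 C, and luminescence is read after 30 min at room temperature.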
# [8] = qHTS assay for small molecule activators of the heat shock response signaling pathway (AID 743210; active = well fitted activation curve with a large enough effect in the signal ratio in the repeat runs, with a control signal flat, not every such curve was filed as active; the % refers to the signal ratio; note: series mostly up to about 63 µM)
# Summary of the method: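 Compound exposure lasted 5 h at 37 C in HeLa cells carrying a heat-shock-element-driven beta-lactamase reporter. Read-out: fluorescence intensity after 2.5 h room-temperature loading with LiveBLAzer B/G FRET substrate.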
# [9] = qHTS assay to identify small molecule agonists of the peroxisome proliferator-activated receptor delta (PPARd) signaling pathway - cell viability counter screen (AID 743211); note: nearly all actives have a fitted effect of over 55% in size; note: potency is the fitted concentration of half-maximal effect
# Summary of the method: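 Following 5 h plating at 37 C and 5% CO2, PPARd UAS-bla HEK293H cells took up test compounds for 17 h. Viability was quantified by luminescence 30 min after CellTiter-Glo addition at room temperature.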
# [10] = biological target: Peroxisome proliferator-activated receptor delta (Homo sapiens) (UniProt Q03181); assay: qHTS assay to identify small molecule agonists of the peroxisome proliferator-activated receptor delta (PPARd) signaling pathway (AID 743212; calls by dose curve;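 note: HEK293H cells with PPARd UAS beta-lactamase reporter GeneBLAzer system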)
# Chain of Peroxisome proliferator-activated receptor delta (Homo sapiens) (Q03181 whole entry, looked up): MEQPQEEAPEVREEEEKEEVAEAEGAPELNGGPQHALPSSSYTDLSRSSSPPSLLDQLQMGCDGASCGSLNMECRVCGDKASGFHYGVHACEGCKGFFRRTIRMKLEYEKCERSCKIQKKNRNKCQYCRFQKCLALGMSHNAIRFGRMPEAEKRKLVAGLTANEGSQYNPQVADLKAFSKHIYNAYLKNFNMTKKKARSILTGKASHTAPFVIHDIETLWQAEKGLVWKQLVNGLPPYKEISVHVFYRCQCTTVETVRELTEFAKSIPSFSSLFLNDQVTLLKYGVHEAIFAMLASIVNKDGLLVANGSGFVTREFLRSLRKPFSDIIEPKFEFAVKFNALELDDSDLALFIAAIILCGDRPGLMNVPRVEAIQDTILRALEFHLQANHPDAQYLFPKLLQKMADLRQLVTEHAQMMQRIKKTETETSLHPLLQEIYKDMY
# Summary of the method: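 Beta-lactamase reporter readout: a ratiometric FRET signal from the LiveBLAzer substrate after 2 h at room temperature. Compound exposure at 37 °C in PPARδ-bla HEK293H cells driven by an upstream activator sequence.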
# [11] = biological target: Peroxisome proliferator-activated receptor delta (Homo sapiens) (UniProt Q03181); assay: qHTS assay to identify small molecule antagonists of the peroxisome proliferator-activated receptor delta (PPARd) signaling pathway (AID 743215; active = well fitted inhibition curve with a large enough effect in the signal ratio in the repeat runs, not every such curve was filed as active; the % refers to the signal ratio;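 note: cells stimulated with agonist L165041 at 300 nM final during compound exposure; series mostly up to about 62 µM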)
# Summary of the method: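 Plated HEK293H PPARd-bla cells rested 5 h at 37 C and 5% CO2. Compound, then agonist L165041 at 300 nM final, was added; 17 h at 37 C followed. Substrate loading, 2 h room temperature, fluorescence measured.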
# [12] = biological target: Bile acid receptor (Homo sapiens) (UniProt Q96RI1); assay: qHTS assay to identify small molecule antagonists of the farnesoid-X-receptor (FXR) signaling pathway (AID 743217; active = well fitted inhibition curve with a large enough effect in the signal ratio in the repeat runs, not every such curve was filed as active; the % refers to the signal ratio; note: potency is the fitted concentration of half-maximal effect)
# Chain of Bile acid receptor (Homo sapiens) (Q96RI1 whole entry, looked up): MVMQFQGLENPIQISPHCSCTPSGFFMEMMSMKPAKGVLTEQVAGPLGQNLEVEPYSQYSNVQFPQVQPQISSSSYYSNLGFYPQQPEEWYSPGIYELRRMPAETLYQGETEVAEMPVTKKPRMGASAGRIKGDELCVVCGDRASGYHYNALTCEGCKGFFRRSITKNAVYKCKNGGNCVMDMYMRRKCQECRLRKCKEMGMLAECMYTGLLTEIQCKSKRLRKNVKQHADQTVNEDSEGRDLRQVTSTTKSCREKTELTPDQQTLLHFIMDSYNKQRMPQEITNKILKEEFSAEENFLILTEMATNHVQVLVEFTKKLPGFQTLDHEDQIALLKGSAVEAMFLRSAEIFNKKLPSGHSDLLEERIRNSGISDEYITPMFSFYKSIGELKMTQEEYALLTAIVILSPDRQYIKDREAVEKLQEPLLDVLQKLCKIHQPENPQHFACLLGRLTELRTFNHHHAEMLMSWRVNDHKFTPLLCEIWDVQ
# Summary of the method: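 Screen of the Tox21 10K library in quantitative HTS format using FXR-UAS-bla HEK 293T reporter cells. Agonist chenodeoxycholic acid, 50 uM final, added with compounds; 16 h incubation at 37 °C; beta-lactamase FRET fluorescence measured.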
# [13] = qHTS assay to identify small molecule agonists of the farnesoid-X-receptor (FXR) signaling pathway - cell viability counter screen (AID 743218); note: nearly all actives have a fitted effect of over 45% in size
# Summary of the method: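 Viability of FXR-bla HEK 293T cells is measured by ATP-based CellTiter-Glo luminescence following 16 h compound treatment at 37 C and a prior 2 h room-temperature beta-lactamase substrate step.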
# [14] = qHTS assay to identify small molecule antagonists of the farnesoid-X-receptor (FXR) signaling pathway - cell viability counter screen (AID 743221; active = well fitted cell-killing curve with a large enough effect in the repeat runs, not every such curve was filed as active; note: nearly all actives have a fitted effect of over 50% in size)
# Summary of the method: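 Compound effects on cell number were measured as CellTiter-Glo luminescence in HEK 293T cells expressing FXR-UAS-bla, after 16 h at 37 C with 50 uM CDCA (final).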
# [15] = biological target: Vitamin D3 receptor (Homo sapiens) (UniProt P11473); assay: qHTS assay to identify small molecule agonists of the vitamin D receptor (VDR) signaling pathway (AID 743222; calls by dose curve)
# Chain of Vitamin D3 receptor (Homo sapiens) (P11473 whole entry, looked up): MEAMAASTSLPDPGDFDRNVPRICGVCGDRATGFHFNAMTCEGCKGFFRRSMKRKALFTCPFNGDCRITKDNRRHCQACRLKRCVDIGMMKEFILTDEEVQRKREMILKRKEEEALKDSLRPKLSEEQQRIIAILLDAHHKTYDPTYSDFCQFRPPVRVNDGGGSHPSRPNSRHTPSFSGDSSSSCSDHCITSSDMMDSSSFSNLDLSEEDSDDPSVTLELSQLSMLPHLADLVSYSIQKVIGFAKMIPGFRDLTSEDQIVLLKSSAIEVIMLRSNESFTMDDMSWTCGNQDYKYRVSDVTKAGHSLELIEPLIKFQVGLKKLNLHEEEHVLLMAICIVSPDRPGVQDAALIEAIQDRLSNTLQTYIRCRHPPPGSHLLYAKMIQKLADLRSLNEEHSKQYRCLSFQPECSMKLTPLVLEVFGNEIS
# Summary of the method: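 Fluorescence from cleaved LiveBLAzer B/G FRET substrate served as readout. VDR-bla cells had been treated 16 h at 37C with test compounds in DMSO, following a 4 h settling period, and substrate was loaded for 2 h at RT.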
# [16] = biological target: Vitamin D3 receptor (Homo sapiens) (UniProt P11473); assay: qHTS assay to identify small molecule antagonists of the vitamin D receptor (VDR) signaling pathway (AID 743223; active = well fitted inhibition curve with a large enough effect in the signal ratio in the repeat runs, not every such curve was filed as active; the % refers to the signal ratio)
# Summary of the method: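 Beta-lactamase activity in VDR-bla cells is measured by FRET substrate fluorescence (2 h, room temperature) after cells spend 16 h at 37C with test compound and 3 nM final 1alpha,25-dihydroxyvitamin D3.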
# [17] = qHTS assay to identify small molecule agonists of the vitamin D receptor (VDR) signaling pathway - cell viability counter screen (AID 743224); note: nearly all actives have a fitted effect of over 50% in size; note: potency is the fitted concentration of half-maximal effect
# Summary of the method: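 Compounds were pin-transferred onto VDR-bla cells plated 4 h earlier; following 16 h incubation at 37C, cell viability was quantified by CellTiter-Glo luminescence after 30 min at room temperature.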
# [18] = biological target: Peroxisome proliferator-activated receptor gamma (Homo sapiens) (UniProt P37231); assay: qHTS assay to identify small molecule antagonists of the peroxisome proliferator-activated receptor gamma (PPARg) signaling pathway (AID 743191; calls by dose curve; note: series mostly up to about 63 µM; nearly all actives have a fitted effect of over 30% in size)
# Summary of the method: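 Beta-lactamase reporter under UAS control in HEK293H PPARg-bla cells; compound treatment 17 h at 37C. Read-out: fluorescence intensity after 1 h room-temperature incubation with LiveBLAzer B/G FRET substrate.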
# [19] = qHTS assay to identify small molecule antagonists of the peroxisome proliferator-activated receptor delta (PPARd) signaling pathway - cell viability counter screen (AID 743213); note: nearly all actives have a fitted effect of over 50% in size; note: potency is the fitted concentration of half-maximal effect
# Summary of the method: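 PPARd-bla HEK293H cells were treated with compounds plus agonist L165041 (300 nM final) for 17 h at 37 C. Viability was then read in the same wells by CellTiter-Glo luminescence after 30 min at room temperature.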
# [20] = biological target: Bile acid receptor (Homo sapiens) (UniProt Q96RI1); assay: qHTS assay to identify small molecule agonists of the farnesoid-X-receptor (FXR) signaling pathway (AID 743220; active = well fitted activation curve with a large enough effect in the signal ratio in the repeat runs, not every such curve was filed as active; the % refers to the signal ratio)
# Summary of the method: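 FXR-UAS-bla HEK 293T cells carrying a UAS-driven beta-lactamase reporter were plated for 5 h at 37C/5% CO2, then exposed to DMSO-dissolved Tox21 10K compounds for 16 h at 37C. A LiveBLAzer B/G FRET substrate was loaded for 2 h at room temperature before fluorescence reading.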
SMILES,Potency [1],Potency [2],Potency [3],Potency [4],Potency [5],Potency [6],Potency [7],Potency [8],Potency [9],Potency [10],Potency [11],Potency [12],Potency [13],Potency [14],Potency [15],outcome [16],Potency [17],Potency [18],Potency [19],Potency [20]
CCCn1cnc2c1c(=O)n(CCCCC(C)=O)c(=O)n2C,inactive,inactive,inactive,inactive,inactive,inactive,inactive,inactive,inactive,inactive,inactive,inactive,inactive,inactive,inactive,inactive,inactive,,,
COc1ccc(-c2nc3ccc(C4=NNC(=O)CC4C)cc3[nH]2)cc1 (stereo not drawn),11.9 µM (active),inactive,inactive,inactive,inactive,inactive,inactive,inactive,,inactive,,29.8 µM (active),,inactive,inactive,inactive,inactive,,,
CCCCCCCC/C=C\CCCCCCCC(=O)OCC,inactive,inactive,inactive,,,inactive,inactive,inactive,inactive,inactive,,,inactive,inactive,inactive,inactive,inactive,inactive,,
Nc1ncn([C@H]2C[C@H](O)[C@@H](CO)O2)c(=O)n1,inactive,inactive,inactive,inactive,inactive,inactive,inactive,,inactive,,,10.6 µM (active),inactive,inactive,inactive,inactive,inactive,,inactive,inactive
Nc1cc(C(=O)O)c(O)c(S(=O)(=O)O)c1,inactive,inactive,inactive,inactive,inactive,inactive,inactive,inactive,,,,,inactive,inactive,inactive,inactive,inactive,,inactive,
C=CCOc1ccccc1OCC(O)CNC(C)C (stereo not drawn),inactive,inactive,inactive,inactive,inactive,inactive,inactive,inactive,,inactive,inactive,inactive,inactive,inactive,inactive,inactive,inactive,,inactive,inactive
OC(CN1CCC(Cc2ccc(F)cc2)CC1)c1ccc(Cl)cc1 (stereo not drawn),inactive,inactive,inactive,inactive,,,inactive,,,,,inactive,inactive,inactive,,,,inactive,inactive,inactive
COS(=O)(=O)C(F)(F)F,inactive,inactive,inactive,inactive,inactive,,inactive,,,inactive,,inactive,inactive,inactive,,,,,,inactive
Cc1nn(C)c(Oc2ccccc2)c1/C=N/OCc1ccc(C(=O)OC(C)(C)C)cc1,inactive,inactive,inactive,inactive,,,inactive,inactive,,,inactive,,inactive,inactive,inactive,,0.0123 µM (active),,,inactive
CCCCC1=NC2(CCCC2)C(=O)N1Cc1ccc(-c2ccccc2-c2nn[nH]n2)cc1,inactive,inactive,,inactive,,inactive,inactive,,inactive,inactive,inactive,inactive,inactive,inactive,inactive,,,inactive,inactive,inactive
CN(Cc1ccc(C(C)(C)C)cc1)Cc1cccc2ccccc12,inactive,inactive,inactive,,inactive,inactive,inactive,,,,inactive,,,,inactive,inactive,,,23.7 µM (active),
CCCCCCCCCOS(=O)(=O)O,inactive,inactive,inactive,,,inactive,inactive,inactive,,,inactive,,inactive,inactive,inactive,,inactive,,inactive,
COc1cc(C(=O)OCCCN2CCCN(CCCOC(=O)c3cc(OC)c(OC)c(OC)c3)CC2)cc(OC)c1OC,inactive,inactive,,inactive,11.9 µM (active),inactive,inactive,inactive,inactive,,inactive,,inactive,inactive,inactive,,inactive,,,
CCOC(=O)COC(=O)c1cc(Oc2ccc(C(F)(F)F)cc2Cl)ccc1[N+](=O)[O-],inactive,inactive,inactive,inactive,,inactive,inactive,,inactive,,,inactive,inactive,inactive,inactive,inactive,inactive,,inactive,
CC(C)=CCC/C(C)=C/CC/C(C)=C/CO,inactive,inactive,inactive,inactive,,inactive,,,38.9 µM (active),,inactive,,inactive,inactive,inactive,inactive,49 µM (active),,inactive,
COc1ccc(S(=O)(=O)N2C(=O)[C@@](c3ccccc3OC)(N3C[C@H](O)C[C@H]3C(=O)N(C)C)c3cc(Cl)ccc32)c(OC)c1,inactive,30.6 µM (active),inactive,,,,,inactive,,,inactive,,inactive,inactive,inactive,,,,,
CCN(CC)c1ccc2c(-c3ccccc3C(=O)O)c3ccc(=[N+](CC)CC)cc-3oc2c1,inactive,9.69 µM (active),inactive,inactive,,inactive,inactive,,inactive,,,inactive,,inactive,inactive,,,,inactive,
C[C@@H]1C[C@H]2O[C@@]3(O[C@@H]2C(C)(C)O)[C@H](O)[C@@]2(C)[C@@H]4CC[C@H]5C(C)(C)[C@@H](O[C@@H]6OC[C@@H](O)[C@H](O)[C@H]6O)CC[C@@]56C[C@@]46CC[C@]2(C)[C@@H]13,inactive,inactive,inactive,inactive,,inactive,inactive,inactive,,,,,inactive,inactive,inactive,inactive,inactive,,inactive,
Nc1cccc(S(=O)(=O)c2cccc(N)c2)c1,inactive,inactive,inactive,inactive,,,,,inactive,inactive,inactive,,inactive,inactive,inactive,inactive,inactive,,,
O=C1CCCCCCCCCCCC(=O)OCCO1,inactive,inactive,inactive,inactive,,inactive,inactive,inactive,inactive,inactive,,,,inactive,inactive,,inactive,,inactive,
C/C=C/C=C/CO,inactive,inactive,inactive,,,inactive,inactive,inactive,inactive,inactive,inactive,inactive,inactive,inactive,inactive,inactive,inactive,,inactive,
O=C(Nc1ccccc1)c1ccccc1O,21.7 µM (active),inactive,inactive,inactive,24.3 µM (active),,inactive,,,inactive,inactive,,inactive,inactive,,,,,inactive,
